Each structure is given as a SMILES string. In all, about 220,000 compounds went through this assay and about 930 (0.42%) were called active. The list comes from a sample in which actives are over-represented; it also holds similar structures and randomly drawn compounds. Unmarked numbers belong to inactive results. Cut-off read from the data, not from the text of the source: active = inhibition above about 50%; inactive = the rest.

Glycoprotein 42 (Epstein-Barr virus (strain AG876)), sequence (Q1HVG2 whole entry, looked up): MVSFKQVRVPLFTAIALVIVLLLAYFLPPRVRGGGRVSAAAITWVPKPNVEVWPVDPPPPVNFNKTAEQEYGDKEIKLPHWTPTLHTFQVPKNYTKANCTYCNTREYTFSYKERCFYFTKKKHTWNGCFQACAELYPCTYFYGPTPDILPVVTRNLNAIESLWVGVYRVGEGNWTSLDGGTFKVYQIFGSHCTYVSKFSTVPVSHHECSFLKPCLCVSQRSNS

The test has as its target Glycoprotein 42 (Epstein-Barr virus (strain AG876)) (UniProt Q1HVG2). Nature of the test: Epstein-Barr virus gp42 inhibitors, primary screen, biochemical, uHTS, fluorescence polarization (AID 1085). The conditions noted are these: Fluorescence polarization binding assay, mP read-out; hits give high values; tested at 21.74 µM.
With `Cc1no[n+]([O-])c1COc1ccccc1/C=C1\NC(=S)NC1=O`, the inhibition is -22.4%. Take `C/C(=N/NC(=O)CN1CCN(S(=O)(=O)c2ccc(Br)cc2)CC1)c1ccncc1`: the inhibition is -10.4%. In the case of `O=C(C1=C(O)C(=O)N(c2ncccn2)C1c1cccs1)c1ccco1` (centres undefined), the inhibition was 65.7% (active).

As to `CC(C)CCN1CCN(C/C=C/c2ccco2)CC1CCO` (centres undefined), the inhibition was 0.69%. In the case of `O=C(/C=C/c1cn(-c2ccccc2)nc1-c1ccc2c(c1)OCCO2)NCCCN1CCOCC1`, the inhibition was -12.9%.

For the compound `COC(=O)CSc1nccc(-c2cccs2)n1`, the inhibition was -13.3%. In the case of `CCOC(=O)c1c(NC(=O)CNC2CCCc3ccccc32)sc(C(N)=O)c1C` (centres undefined) it was -9.07%; in that of `CCOc1ccc(N2CC(C(=O)N/N=C/c3sccc3C)CC2=O)cc1` (centres undefined), -24%; in that of `COc1cc(C(CCN2CCN(c3ccccc3)CC2)c2c(OC)cc(OC)c3ccc(=O)oc23)cc(OC)c1OC` (centres undefined), -16.3%.

As to `CC(C)(C)c1ccc(/C=C/C(=O)Nc2ncccn2)cc1`, the inhibition is -8.99%. To `COc1ccc(/C(O)=C2/C(=O)C(=O)N(CC3CCCO3)C2c2ccc(OC)c(OC)c2)cc1` (centres undefined) belongs -16.4%; to `CC(=O)NNC1=Nc2ccccc2N(C)C(C)C1` (centres undefined), -1.65%; to `CCOc1cccc(=O)c2c(C)n(CC3CCCO3)c(C)c12` (centres undefined), 14.8%. As for `COC(=O)CCCC1=CC2=CC(=O)C(C)(OC(=O)c3cccs3)C(=O)C2=CN1CC1CC1` (centres undefined), the inhibition is 0.53%.

`O=C(C1=C(O)C(=O)N(CCOCCO)C1c1ccccn1)c1cccs1` (centres undefined): the inhibition is -10.3%. Consider `CC1=CC(=C(C#N)c2nc3ccccc3s2)C=C(C)N1c1ccc(F)cc1F`, for which the inhibition is 176% (active). Turning to `O=S(=O)(Cc1cc(Sc2ccccc2)nc(-c2ccccc2)n1)c1ccccc1`, the inhibition was 3.74%. In the case of `Cc1cccn2c(=O)c(/C=C3\SC(=S)N(CC(C)C)C3=O)c(NCCCOC(C)C)nc12`, the inhibition is 137% (active). `COc1ccc(Cc2n[nH]c(=S)n2NC(=O)Nc2ccc(C)cc2)cc1`: the inhibition was -9.72%. Turning to `O=S(=O)(c1ccc(F)cc1)N1CCN(C(=S)NC2CCCC2)CC1`, the inhibition is -9.24%. As for `CN(C)c1ccc(Nc2c3c4c(cccc4n(C)c2=O)C(=O)c2ccccc2-3)cc1`, the inhibition is 51.7% (active). To `CCOc1ccc2nc(NCCNS(=O)(=O)c3ccccc3)c(C#N)cc2c1` belongs -8.9%. On to `CCOC(=O)CC1C(=O)NCCN1c1nc2c(C)cccn2c(=O)c1/C=C1\SC(=S)N(C(C)CC)C1=O` (centres undefined), for which the inhibition was -14.8%.

In the case of `Cc1ccc(C(=O)COC(=O)CCCC(=O)NC2CCCCC2)cc1[N+](=O)[O-]`, the inhibition was 4.86%. Consider `COc1cc(C(F)(F)F)nc2c(Br)c(C(C)(C)C)nn12`, for which the inhibition is -5.73%. Take `O=c1cc(CO)oc(C(Nc2cccc([N+](=O)[O-])c2)c2ccccn2)c1O` (centres undefined): the inhibition is -4.92%.

Consider `O=C(Oc1c(-c2ccco2)oc2ccccc2c1=O)c1cccnc1`, for which the inhibition is -4.14%.

As to `O=C(NCCN1C(=O)S/C(=C\c2cccnc2)C1=O)c1ccc(S(=O)(=O)N2CCCC2)cc1`, the inhibition is -22.6%. With `O=C(COC(=O)CNS(=O)(=O)c1ccccc1)NC12CC3CC(CC(C3)C1)C2`, the inhibition is -4.36%.

For the compound `CC(C)Oc1ccc(Oc2ccc(C(F)(F)F)cn2)cc1`, the inhibition was 6.36%. To `CCCN1CC=C2C(C#N)=C(N)C(C#N)(C#N)C(c3cc(OC)ccc3OC)C2C1` (centres undefined) belongs 36.5%; to `COC(=O)Cn1nc(-c2ccccc2)c2cc(Cl)ccc21`, -7.25%.

For the compound `CC[N+]1(CC)CC2=Cc3ccccc3CC2C1` (centres undefined), the inhibition was -0.55%.

For the compound `COc1ccc(-c2nc(CS(=O)CC(=O)N3CCc4ccccc4C3)c(C)o2)cc1` (centres undefined), the inhibition was -1.18%. In the case of `COc1cccc(C(=O)Nc2ccc(N3CCCC3)cc2)c1` it was -3.03%; in that of `Cc1c(C(=O)N2CCCc3ccccc32)sc2nc(-c3ccccc3)cn12`, -4.31%. For `CCOc1ccc2nc(N3CCCN(C(=O)Nc4ccccc4C)CC3)c(C#N)cc2c1`, the inhibition is 53.8% (active). In the case of `Cc1cc(F)ccc1S(=O)(=O)Nc1ncnc2scc(-c3ccc(F)cc3)c12` it was 9.65%; in that of `C/C=C\C=C\C(=O)N1CC2(CC(c3cccc(NC(=O)/C(C)=C\C)c3)=NO2)C[C@H]1C(N)=O` (some centres undefined), -17.9%. To `CCN(CC)C(=O)Oc1ccc(Br)cc1C(=O)Nc1ccc(F)c(Cl)c1` belongs -10.6%. For `O=C(Nc1ccc([N+](=O)[O-])cc1)C1CC12CCC2` (centres undefined), the inhibition was 18.7%. In the case of `CSc1cc(C)n(-c2ccccc2C)c(=S)c1C(C)=O`, the inhibition is -23.5%. For the compound `CCN(CC)S(=O)(=O)c1ccc(Cl)c(C(=O)NC(C)C(c2cccs2)N2CCCC2)c1` (centres undefined), the inhibition was -7.74%. For `CC(=O)c1ccc(-c2ccc(Cn3c(C)nc4cc(N)c(C)nc43)cc2)cc1`, the inhibition is 2.98%. As to `O=C(COc1ccc(-c2ccccc2)cc1)NN=C1CCCC1`, the inhibition was -13.3%. Take `Cn1cnc([N+](=O)[O-])c1Sc1ccccc1`: the inhibition is -26%. `C(=N\N1CCN(c2ccccn2)CC1)/C1=C(N2CCOCC2)C(=C/c2ccccc2)/CC1`: the inhibition is 22.4%. `CC(C)(C)NC(=O)CSC(=Nc1ccccc1F)NC#N`: the inhibition is 4.3%. Turning to `CC1CCCN(S(=O)(=O)c2ccc(N(C(=O)c3cnccn3)C(C(=O)NC3CCCCC3)c3cccs3)cc2)C1` (centres undefined), the inhibition is -17.8%. In the case of `O=C(Nc1nnc(Cc2ccc(Cl)cc2)s1)c1ccncc1` it was 0.5%. In the case of `O=C(NCc1ccc2c(c1)OCO2)c1ccc2c(c1)C(=O)N(CC1CCCO1)C2=O` (centres undefined), the inhibition is -19.8%. For `Cc1cnc(C(=O)OCC(=O)NCCCc2ccccc2)cn1`, the inhibition was -8.79%. As to `COC(=O)C1=C(C)Nc2ncnn2C1c1ccco1` (centres undefined), the inhibition was 6.95%. As for `CCCCN1C(=O)CC(N2CCOCC2)C1=O` (centres undefined), the inhibition was -40.1%. For `O=C(Nc1ccnc(-c2ccncc2)n1)c1cccs1`, the inhibition was -5.75%. For `Brc1ccc(C2=CC(c3ccco3)n3ncnc3N2)cc1` (centres undefined), the inhibition was 105% (active).

Consider `O=C(/C=C/Nc1ccc(S(=O)(=O)Nc2cnc3ccccc3n2)cc1)c1cccnc1`, for which the inhibition is 0.92%. In the case of `O=C(Nc1ccc(Cl)cc1)C1c2cccc[n+]2CC(=O)N1Cc1ccc2c(c1)OCO2` (centres undefined) it was -27%; in that of `COC(=O)CCCC1=CC2=CC(=O)C(C)(OC(=O)c3cccs3)C(=O)C2=CN1CC(C)C` (centres undefined), 2.99%; in that of `CNC(=O)c1ccsc1NC(=O)c1ccc(S(=O)(=O)N2CCc3ccccc32)cc1`, 0.14%. Regarding `CCOC(=O)c1cc2n(c1N)-c1ccccc1C2=O`, the inhibition was 157% (active). In the case of `COc1ccccc1OCC(=O)OCn1c(SC)nnc(C)c1=O` it was -6.57%. Take `Cc1cccc(N)c1SC1CCCCC1O` (centres undefined): the inhibition is -8.15%.

For `FC(F)(F)Oc1ccc(-c2cn3cccnc3n2)cc1`, the inhibition is -6.62%.

Regarding `O=C(Cc1ccc(Br)cc1)N1CCN(c2ccccn2)CC1`, the inhibition is 4.9%. `CC(=O)Nc1ccc(NS(=O)(=O)c2cc(C)sc2C)cc1`: the inhibition was 15.2%.

For `CN(C(=O)COC(=O)c1cc(-c2ccco2)nc2ccccc12)C1CCS(=O)(=O)C1` (centres undefined), the inhibition was 95.4% (active). Take `COc1ccc(N2C(=O)c3cccc4cccc(c34)C2=O)nn1`: the inhibition is 15.4%. In the case of `Cc1ccc(-c2nc(SCC(=O)Nc3ccccc3OC(F)F)c3c(C)c(C(=O)O)sc3n2)cc1` it was 92.6% (active); in that of `O=c1[nH]c2c(c(=O)n1Cc1ccccc1)CCC2`, -9.97%; in that of `O=C(COC(=O)/C=C/c1ccc(S(=O)(=O)N2CCCCCC2)cc1)NCc1ccccc1Cl`, -7.1%. Turning to `CCN(CC)c1ccc2cc(C(=O)O)c(=O)oc2c1`, the inhibition was -20.2%. Take `CCOCCCNC(=S)N1CCC(NC(=O)C2CCCCC2)CC1`: the inhibition was -2.69%. Regarding `CCN(CC)c1ccc2oc(=O)c(C)nc2c1`, the inhibition was 51.1% (active).

As to `CCN(c1ccc(NC(=O)COC(=O)CCc2nc3ccccc3n2-c2ccccc2)cc1)C(C)C`, the inhibition was -13%.

With `COc1ccc(-c2nc(CS(=O)CC(=O)NCc3ccccn3)c(C)o2)cc1` (centres undefined), the inhibition was 117% (active). `Cc1ccccc1N1C(=O)C(Oc2ccc(Cl)cc2)C1CNCC1CCCO1` (centres undefined): the inhibition was -2.06%.

Regarding `CN1CCN(CCCCOc2ccccc2-c2ccccc2)CC1`, the inhibition was -24.1%. In the case of `CC1CN(S(=O)(=O)c2ccc(C(=O)Nc3sccc3C(N)=O)cc2)CC(C)O1` (centres undefined) it was 6.08%. As to `O=C1c2ccccc2-c2ncnc3c(N4CCOCC4)cc(N4CCOCC4)c1c23`, the inhibition is 51.8% (active). Turning to `Cn1c(=O)n(C)c2cc(/C=N/NC(=O)c3cccc(Br)c3)ccc21`, the inhibition was -5.32%.

`N#C/C(=C\c1ccccc1C(F)(F)F)C(=O)Nc1ccccc1F`: the inhibition is -19.9%. Regarding `Cc1cccc(N=Nc2c(C)[nH]n(-c3ccccc3)c2=O)c1`, the inhibition is 4.36%. For `CCOC(=O)C(C)n1nc(-c2ccccc2)c2ccccc2c1=O` (centres undefined), the inhibition was -6.93%.

In the case of `COCCNC(=O)Nc1ccc2nc(-c3ccco3)c(-c3ccco3)nc2c1`, the inhibition is 52.7% (active). On to `CCOC(=O)c1sc(NC(=O)CSc2nc(C)cc(C(F)(F)F)n2)c(C#N)c1C`, for which the inhibition is -17.3%. To `COc1cccc(N(CC(=O)NCCSc2ccccn2)S(C)(=O)=O)c1` belongs -23.3%. Consider `Cc1c(-c2cccc(Cl)c2)nc2ccccc2c1C(=O)OCC(=O)N(C)C1CCS(=O)(=O)C1` (centres undefined), for which the inhibition is 27.8%. As to `CN(c1ccccc1)S(=O)(=O)c1cccc(NC(=O)Cc2c(F)cccc2Cl)c1`, the inhibition is 13.1%.

For `COc1ncnc2c1N=C1CC(C)(C)CC(N)=C1S2`, the inhibition was 81.4% (active). To `CNc1nc2c(C)cccn2c(=O)c1C=Nc1ccc(OC)cc1` belongs -10.2%; to `COc1ccc(NC(=O)Nc2ccc3nsnc3c2)cc1`, -9.53%; to `COC(=O)c1sc(=S)n(-c2ccccc2)c1N`, -22.9%.

For the compound `COc1ccc(Cc2nnc(NC(=O)Cc3cccs3)s2)cc1`, the inhibition is 73.9% (active).

For the origin of these results see PubChem BioAssay AID1085 (Emory University Molecular Libraries Screening Center, 2008).
